# Tb PGK inh – blocks T. brucei phosphoglycerate kinase; Potency, µM (series often up to 57.5 µM), without a hit: at the top dose activity change, negative = inhibition, usual class: inhibitors; AID 602233; P07378; PGK/GAPDH coupled, Kinase-Glo luminescence, 60 min; 380,000 compounds, 0.043% hits; also: potency is read from the fitted curve at half-maximal effect; % is scaled to controls: 0 for no effect and ±100 for the full control effect; nearly all actives have a fitted effect of over 60% in size
#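 Recombinant glycosomal PGK reaction used 1,3-bisphosphoglycerate generated in-well by GAPDH (100nM final) in 100mM TEA pH 7.6, 5mM MgCl2, 0.01% Tween-20. After 60 minutes at room temperature, ATP was read by Kinase-Glo Plus luminescence end-point.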
# GLS inhibitor – glutaminase GLS (human) inhibition; O94925; Potency, µM (series often up to 45.5 µM), for the others: at the highest dose activity change, negative = inhibition, most hits filed as inhibitors; GLS enzymatic activity, qHTS titration; 410,000 compounds, 0.21% hits; also: potency is read from the fitted curve at half-maximal effect; % is scaled to controls: 0 for no effect and ±100 for the full control effect
#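 hKGA; 45 mM KH2PO4 pH 8.2 + 0.02% Tween-20; cpd via pin tool; 1 mM Gln soln; GluOx/HRP/Amplex Red; RT 30 min; fluor. t0 & final.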
# mIDH1 inhibitor – human IDH1 R132H inhibition; IDH1-R132H enzyme, NADPH consumption, diaphorase/resazurin fluorescence; Potency, µM (doses to about 76.6 µM), inactives show top-dose activity change, negative = inhibition, most hits filed as inhibitors; 390,000 compounds, 0.093% hits; also: potency is read from the fitted curve at half-maximal effect; % is scaled to controls: 0 for no effect and ±100 for the full control effect; nearly all actives have a fitted effect of over 65% in size
# Target sequence (O75874 whole entry R132H, stated change not applied): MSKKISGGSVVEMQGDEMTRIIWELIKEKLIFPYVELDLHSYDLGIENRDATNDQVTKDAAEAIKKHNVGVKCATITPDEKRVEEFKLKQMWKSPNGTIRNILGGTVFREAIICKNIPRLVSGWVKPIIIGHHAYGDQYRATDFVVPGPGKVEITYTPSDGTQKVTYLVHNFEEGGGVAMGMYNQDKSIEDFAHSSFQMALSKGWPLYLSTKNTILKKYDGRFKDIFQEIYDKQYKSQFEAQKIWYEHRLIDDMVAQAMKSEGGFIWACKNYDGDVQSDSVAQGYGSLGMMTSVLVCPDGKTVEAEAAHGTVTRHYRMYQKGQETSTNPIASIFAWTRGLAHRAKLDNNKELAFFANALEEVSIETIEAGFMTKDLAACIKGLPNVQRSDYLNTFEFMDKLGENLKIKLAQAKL
#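 IDH1-R132H (0.5 ug/mL dispensed) in pH 7.5 Tris buffer was preincubated 30 min with compound, then given a substrate mix of 0.016 mM NADPH and 2 mM alpha-KG for 80 min at room temperature; remaining NADPH was read by diaphorase/resazurin fluorescence.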
# Pin1 inhibitor – blocks the human prolyl isomerase Pin1. Q13526. Pin1 FP peptide displacement, HiFluor488, 10 min. Potency, µM (doses to about 115 µM), inactives show at the top dose activity, negative = inhibition, most hits filed as inhibitors. 390,000 compounds, 0.009% hits. AID 504891; active = well fitted inhibition curve with a large enough effect in the polarisation, with a control signal flat, not every such curve was filed as active; inconclusive = small, poorly fitted or top-dose-only effect, or effect the other way, or a change in a side signal; inactive = no such curve, though single readings can be large or run the other way; the % refers to the polarisation; also: potency is read from the fitted curve at half-maximal effect; % is scaled to controls: 0 for no effect and ±100 for the full control effect
# IDH1 autofl – interferes with resorufin fluorescence in IDH1 counter-screen; shares compounds with mIDH1 inhibitor; Resorufin detection reagent fluorescence interference, cell-free; inhibition of signal, % at 51.2 µM; 750 tested, under 10 active;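 also: 0% = wells with normal resorufin and full inhibition = wells lacking resorufin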
# WT IDH1 inh – wild-type IDH1 (human) inhibition counterscreen. shares compounds with mIDH1 inhibitor. WT IDH1 enzyme, NADPH diaphorase/resazurin fluorescence. Potency, µM (top dose mostly 115 µM), for the others: top-dose activity change, negative = inhibition, most hits filed as inhibitors. 750 compounds, 9% hits;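 also: potency is read from the fitted curve at half-maximal effect; 0% = full WT IDH1 enzyme control and full inhibition = no enzyme wells; nearly all actives have a fitted effect of over 55% in size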
# Target sequence (O75874 whole entry, looked up): as the sequence (O75874 whole entry R132H, stated change not applied) above, with H132R counted along it
# mIDH1 confirm – inhibits human mutant IDH1 enzyme in cherrypick confirmation | 750 compounds, 83% hits | IDH1 R132H enzyme, NADPH diaphorase/resazurin fluorescence | AID 624002 | Potency, µM (highest dose often 76.6 µM), inactives show top-dose activity change, negative = inhibition, actives largely listed as inhibitors | shares compounds with mIDH1 inhibitor; also: potency is read from the fitted curve at half-maximal effect; nearly all actives have a fitted effect of over 50% in size
# * marks the source's active call; other numbers are inactive results; ? = inconclusive; nt = no result shown; ! = not confirmed by another sample; [ ] = remark or other dose. Hits are enriched below; roughly 0.33% of the tested compounds scored in any of these assays. Unless noted, calls follow the shape of the dose curve; as a rule, active = well fitted curve in the direction sought with a large enough effect; inconclusive = small, poorly fitted or top-dose-only effect, or another doubt; inactive = no such curve, though single readings can be large; an effect the other way counts as inactive or inconclusive.
SMILES,Tb PGK inh,GLS inhibitor,mIDH1 inhibitor,Pin1 inhibitor,others
CCC(=O)OC1[C@@H](N2CCCCC2)C[C@H]2[C@@H]3CC[C@H]4C[C@H](OC(C)=O)[C@@H](N5CCCCC5)C[C@]4(C)[C@H]3CC[C@]12C (stereo not given in full),nt,0.3%,nt,nt,
Cc1cc(/C=C2\C(=O)NC(=O)N(c3ccc(Br)cc3)C2=O)c(C)n1-c1cc(C(=O)O)cc(C(=O)O)c1,14.1µM*,10µM*,3.9%,?,
CCOC(=O)c1c(-n2c(C)cc(/C=C3/C(=O)NC(=O)N(CC)C3=O)c2C)sc2c1CCCC2,1.0%,-0.4%,?,-2.8%,
C=CCN1C(=O)NC(=O)/C(=C\c2ccc(-c3ccccc3[N+](=O)[O-])o2)C1=O,-1.2%,17.8µM*,13.0%,-3.2%,
O=C1[O][Sb-]23[O]C(=O)C([O]2)C2[O][Sb-]4([O]C(=O)C([O]4)C1[O]3)[O]C2=O,nt,-7.5%,nt,nt,
CC1(O)CCC2C3CCC4=CC(=O)CCC4(C)C3(F)C(O)CC21C (stereo not given),nt,11.0%,nt,nt,
COc1ccc(N2C(=O)NC(=O)/C(=C\c3ccc([N+](=O)[O-])s3)C2=O)cc1,-14.9%,12.6µM*,-13.2%,?,
CCCCCC(O)C1C(=O)OC(C)C(O)\C=C/C=C\C=C/C=C\C=C(\C)C(O)C(O)C(O)CC(O)CC(O)CC(O)CC(O)CC1O (stereo not given),nt,28.2µM*!,nt,nt,
CCOC(=O)c1c(-n2c(C)cc(C=C3C(=O)NC(=S)NC3=O)c2C)sc2c1CCCC2,-6.8%,?,14.1µM*,?,IDH1 autofl=-0.4;WT IDH1 inh=39.8µM*;mIDH1 confirm=7.08µM*
O=[N+]([O-])/C=C/c1c(Cl)cccc1Cl,-0.9%,7.94µM*,1.7%,-3.4%,
O=C(COC(=O)c1ccc(O)cc1)Nc1ccc(Cl)cc1C(=O)c1ccccc1,-7.8%,1.1%,58.5µM*,23.9%,IDH1 autofl=-1.5;WT IDH1 inh=6.9%;mIDH1 confirm=35.5µM*
COc1cc(CC(C)N)c(OC)cc1C (stereo not given),nt,-1.7%[99.4 µM],nt,nt,
O=C(c1ccccc1)c1ccc(N=Nc2c(O)[nH]c(=O)[nH]c2=O)cc1,-0.7%,10µM*,-7.8%,?,
Cc1ccc(-n2nc3c(=O)n(CC(=O)NCC(C)c4ccccc4)nc(C)c3c2C)cc1 (stereo not given),5.2%,-2.2%,?,-1.5%,IDH1 autofl=1.6;WT IDH1 inh=-10.7%;mIDH1 confirm=-1.3%
O=C(O)c1cccc(N=Nc2c(O)[nH]c(=O)[nH]c2=O)c1,-4.7%,4.5%,5.3%,-10.6%,
CCOC(=O)c1c(/N=C/c2c(O)n(-c3cccc(C)c3)c(=O)[nH]c2=O)sc2c1CCCC2,-2.0%,6.3%,?,19.9%,IDH1 autofl=6.0;WT IDH1 inh=0.5%;mIDH1 confirm=11.2µM*
CCC(=O)O[C@@](Cc1ccccc1)(c1ccccc1)[C@H](C)CN(C)C,nt,0.2%[99.4 µM],nt,nt,
O=C1NC(=O)N(Cc2ccc(F)cc2)C(=O)/C1=C\c1ccc([N+](=O)[O-])s1,-24.7%,9.9%,7.2%,10µM*,
CC(=O)Nc1ccc(C(=O)OCC(=O)Nc2ccc(Cl)cc2C(=O)c2ccccc2)cc1,-2.2%,10.4%,?,56.8%,
Cc1nn2c(=O)cc(N3CCNCC3)nc2s1,nt,nt,nt,1.6%,
Cc1ccc(N2C(=O)/C(=C/c3ccc(CN(CCC#N)S(C)(=O)=O)o3)C(=O)NC2=S)cc1,?,11.2µM*,-1.9%,?,
CC[C@H](OC(C)=O)C(C[C@H](C)NC)(c1ccccc1)c1ccccc1,nt,5.0%[99.4 µM],nt,nt,
CCCCNc1ccc(C(=O)OCCN(CC)CC)cc1,nt,30.1%,nt,nt,
CC1(C)CC/C(=C\c2ccc(Cl)cc2)C1(O)Cn1cncn1 (stereo not given),nt,1.7%[99.4 µM],nt,nt,
N#CC(C#N)=NNc1ccc(-n2ccc(C(F)(F)F)n2)cc1,-0.4%,12.2%,32.9µM*,-2.7%,IDH1 autofl=3.3;WT IDH1 inh=79.4µM*;mIDH1 confirm=25.1µM*
CCc1cc(OC)c(CC(C)N)cc1OC (stereo not given),nt,8.0%[99.4 µM],nt,nt,

# Screens as filed in PubChem.
